# Data as given in PubChem BioAssay (NCI).
# This is part of a sample that, as a whole, favours compounds with a hit. Of some 79,000 tested, about 15% had one in any assay. A number with no mark means an inactive call. Activity calls are given as the source filed them. Rule as the data show it: active = growth inhibition above about 70%; inactive = the rest.
# Legend:
# [1] = NCI Yeast Anticancer Drug Screen. Data for the rad52 strain (AID 147);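 also: 0% = growth of vehicle-treated control cultures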; settings: S. cerevisiae rad52 mutant growth inhibition, hits give high values
# How it was run: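 Vehicle-treated cultures served as the reference for growth inhibition of compound-exposed yeast bearing a DNA repair mutation.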
# [2] = NCI Yeast Anticancer Drug Screen. Data for the wt1 strain (AID 149);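 also: 0% = growth of vehicle-treated wt1 cultures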; settings: S. cerevisiae wt1 strain (SPY 50644) growth inhibition, hits give high values
# How it was run: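 The wt1 strain was treated with compounds, and growth was compared with vehicle-treated cultures to give inhibition.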
# [3] = NCI Yeast Anticancer Drug Screen. Data for the rad50EPP+ strain (AID 151);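 also: 0% = growth of vehicle-treated control cultures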; settings: S. cerevisiae rad50 mutant strain, hits give high values
# How it was run: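 In this screen, rad50EPP+ yeast were exposed to compounds. Growth inhibition was scored against vehicle-treated controls.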
# [4] = NCI Yeast Anticancer Drug Screen. Data for the mgt1 strain (AID 153); settings: S. cerevisiae mgt1 mutant growth inhibition, hits give high values
# How it was run: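 mgt1 strain exposed; growth vs vehicle control recorded as inhibition.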
# [5] = NCI Yeast Anticancer Drug Screen. Data for the rad50 strain (AID 155);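 also: 0% = growth of vehicle-only cultures of the same strain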; settings: S. cerevisiae rad50 strain growth inhibition, hits give high values
# How it was run: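 Cells are treated with compound, grown, and their growth is then scored against vehicle-only cultures of the same repair-deficient yeast strain.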
# [6] = NCI Yeast Anticancer Drug Screen. Data for the mec2-1 strain (AID 157); settings: S. cerevisiae mec2-1 strain, hits give high values
# How it was run: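 Vehicle-treated cultures served as reference for growth inhibition of compound-exposed mec2-1 yeast.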
# [7] = NCI Yeast Anticancer Drug Screen. Data for the rad14 strain (AID 159);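 also: 0% = growth of vehicle-treated control cultures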; settings: S. cerevisiae rad14 strain growth inhibition, hits give high values
# How it was run: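 Readout: yeast growth inhibition, referenced to vehicle-only cultures. Strain bears a defined alteration in DNA damage repair.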
# [8] = NCI Yeast Anticancer Drug Screen. Data for the sgs1 mgt1 strain (AID 161);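 also: 0% = growth of cultures given vehicle only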; settings: S. cerevisiae sgs1 mgt1 strain, hits give high values
# How it was run: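 Read-out: growth inhibition vs vehicle controls. Cells: mutant yeast strain deficient in DNA damage repair.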
# [9] = NCI Yeast Anticancer Drug Screen. Data for the CLN2oe strain (AID 163);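 also: 0% = growth of vehicle-only control cultures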; settings: S. cerevisiae CLN2oe strain, hits give high values
# How it was run: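 Inhibition relative to vehicle-treated yeast is reported. Cells: strain with genetic alteration in cell-cycle control, grown with compound.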
# [10] = NCI Yeast Anticancer Drug Screen. Data for the cln2 rad14 strain (AID 165);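 also: 0% = growth equal to vehicle treated cultures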; settings: S. cerevisiae cln2 rad14 strain, hits give high values
# How it was run: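 Each compound was tested on cln2 rad14 yeast. Inhibition of growth was calculated against vehicle-exposed controls.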
# [11] = NCI Yeast Anticancer Drug Screen. Data for the bub3 strain (AID 167); settings: S. cerevisiae bub3 mutant strain, hits give high values
# How it was run: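 Part of a panel of yeast mutants defective in DNA damage repair or cell cycle regulation. Each strain is grown with compound, and inhibition is calculated relative to solvent-treated cultures.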
# [12] = NCI Yeast Anticancer Drug Screen. Data for the wt2 strain (AID 169);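 also: 0% = growth of vehicle-treated yeast cultures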; settings: S. cerevisiae wt2 strain growth inhibition, hits give high values
# How it was run: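 Inhibition of yeast growth was determined after compound treatment, normalised to controls receiving only vehicle.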
# [13] = NCI Yeast Anticancer Drug Screen. Data for the mlh1 strain (AID 171);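 also: 0% = growth of vehicle-treated control cultures of the same strain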; settings: S. cerevisiae mlh1 strain growth inhibition, hits give high values
# How it was run: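 Vehicle-normalised growth inhibition of a repair- or checkpoint-altered yeast strain following compound treatment.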
# [14] = NCI Yeast Anticancer Drug Screen. Data for the sgs1 strain (AID 173);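 also: 0% = growth of vehicle-only control cultures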; settings: S. cerevisiae sgs1 mutant, hits give high values
# How it was run: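 Screen format: yeast with repair or checkpoint alterations, compound exposure, growth read relative to vehicle.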
# [15] = NCI Yeast Anticancer Drug Screen. Data for the mlh1 rad18 strain (AID 175); settings: S. cerevisiae mlh1 rad18 strain growth inhibition, hits give high values
# How it was run: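 Vehicle-treated cultures served as the reference for growth inhibition in a yeast strain carrying DNA damage repair alterations exposed to each compound.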
# [16] = NCI Yeast Anticancer Drug Screen. Data for the rad18 strain (AID 177); settings: S. cerevisiae rad18 mutant growth inhibition, hits give high values
# How it was run: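 Test articles were incubated with altered yeast defective in DNA damage repair. Results are given as inhibition of growth versus vehicle.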
# [17] = at 5.0 µM (retest, dose inferred, filed as 0.5)
# [18] = at 50.0 µM (retest, dose inferred, filed as 5.0)
smiles,measurement,setting,value
COc1cc2c(cc1C[N+](C)(C)CSc1ccccc1)-c1ccccc1CC2,growth inhibition,[1]; at 1.2 µM,-12%
same,growth inhibition,[1]; at 3.7 µM,-8%
same,growth inhibition,[1]; at 11.0 µM,79% (active)
same,growth inhibition,[1]; at 33.0 µM,99% (active)
same,growth inhibition,[1]; at 100.0 µM,99% (active)
same,growth inhibition,[2]; at 1.2 µM,-17%
same,growth inhibition,[2]; at 3.7 µM,-14%
same,growth inhibition,[2]; at 11.0 µM,29%
same,growth inhibition,[2]; at 33.0 µM,98% (active)
same,growth inhibition,[2]; at 100.0 µM,98% (active)
same,growth inhibition,[3]; at 1.2 µM,3%
same,growth inhibition,[3]; at 3.7 µM,20%
same,growth inhibition,[3]; at 11.0 µM,19%
same,growth inhibition,[3]; at 33.0 µM,20%
same,growth inhibition,[3]; at 100.0 µM,43%
same,growth inhibition,[4]; at 1.2 µM,7%
same,growth inhibition,[4]; at 3.7 µM,15%
same,growth inhibition,[4]; at 11.0 µM,30%
same,growth inhibition,[4]; at 33.0 µM,98% (active)
same,growth inhibition,[4]; at 100.0 µM,99% (active)
same,growth inhibition,[5]; at 1.2 µM,-7%
same,growth inhibition,[5]; at 3.7 µM,8%
same,growth inhibition,[5]; [17],11%
same,growth inhibition,[5]; at 11.0 µM,76% (active)
same,growth inhibition,[5]; at 33.0 µM,98% (active)
same,growth inhibition,[5]; [18],98% (active)
same,growth inhibition,[5]; at 50.0 µM,99% (active)
same,growth inhibition,[5]; at 100.0 µM,99% (active)
same,growth inhibition,[6]; at 1.2 µM,-6%
same,growth inhibition,[6]; at 3.7 µM,6%
same,growth inhibition,[6]; [17],3%
same,growth inhibition,[6]; at 11.0 µM,80% (active)
same,growth inhibition,[6]; at 33.0 µM,98% (active)
same,growth inhibition,[6]; [18],99% (active)
same,growth inhibition,[6]; at 50.0 µM,99.3% (active)
same,growth inhibition,[6]; at 100.0 µM,96% (active)
same,growth inhibition,[7]; at 1.2 µM,-12%
same,growth inhibition,[7]; at 3.7 µM,-10%
same,growth inhibition,[7]; at 11.0 µM,64%
same,growth inhibition,[7]; at 33.0 µM,98% (active)
same,growth inhibition,[7]; at 100.0 µM,98% (active)
same,growth inhibition,[8]; [17],-1%
same,growth inhibition,[8]; [18],99% (active)
same,growth inhibition,[8]; at 50.0 µM,99.2% (active)
same,growth inhibition,[9]; at 1.2 µM,-17%
same,growth inhibition,[9]; at 3.7 µM,6%
same,growth inhibition,[9]; at 11.0 µM,70% (active)
same,growth inhibition,[9]; at 33.0 µM,98% (active)
same,growth inhibition,[9]; at 100.0 µM,99% (active)
same,growth inhibition,[10]; [17],-3%
same,growth inhibition,[10]; [18],99% (active)
same,growth inhibition,[10]; at 50.0 µM,99.3% (active)
same,growth inhibition,[11]; at 1.2 µM,17%
same,growth inhibition,[11]; at 3.7 µM,-4%
same,growth inhibition,[11]; [17],1%
same,growth inhibition,[11]; at 11.0 µM,78% (active)
same,growth inhibition,[11]; at 33.0 µM,98% (active)
same,growth inhibition,[11]; [18],98% (active)
same,growth inhibition,[11]; at 50.0 µM,99.5% (active)
same,growth inhibition,[11]; at 100.0 µM,99% (active)
same,growth inhibition,[12]; at 1.2 µM,13%
same,growth inhibition,[12]; at 3.7 µM,21%
same,growth inhibition,[12]; at 11.0 µM,96% (active)
same,growth inhibition,[12]; at 33.0 µM,98% (active)
same,growth inhibition,[12]; at 100.0 µM,99% (active)
same,growth inhibition,[13]; at 1.2 µM,6%
same,growth inhibition,[13]; at 3.7 µM,16%
same,growth inhibition,[13]; at 11.0 µM,35%
same,growth inhibition,[13]; at 33.0 µM,98% (active)
same,growth inhibition,[13]; at 100.0 µM,98% (active)
same,growth inhibition,[14]; at 1.2 µM,2%
same,growth inhibition,[14]; at 3.7 µM,8%
same,growth inhibition,[14]; at 11.0 µM,36%
same,growth inhibition,[14]; at 33.0 µM,97% (active)
same,growth inhibition,[14]; at 100.0 µM,99% (active)
same,growth inhibition,[15]; [17],-5%
same,growth inhibition,[15]; [18],99% (active)
same,growth inhibition,[15]; at 50.0 µM,99.3% (active)
Nc1ccc2c(=S)c3ccccc3[nH]c2c1,growth inhibition,[1]; at 1.2 µM,8%
same,growth inhibition,[1]; at 3.7 µM,12%
same,growth inhibition,[1]; at 11.0 µM,12%
same,growth inhibition,[1]; at 33.0 µM,32%
same,growth inhibition,[1]; at 100.0 µM,71% (active)
same,growth inhibition,[2]; at 1.2 µM,9%
same,growth inhibition,[2]; at 3.7 µM,30%
same,growth inhibition,[2]; at 11.0 µM,22%
same,growth inhibition,[2]; at 33.0 µM,44%
same,growth inhibition,[2]; at 100.0 µM,48%
same,growth inhibition,[3]; at 1.2 µM,0%
same,growth inhibition,[3]; at 3.7 µM,6%
same,growth inhibition,[3]; at 11.0 µM,12%
same,growth inhibition,[3]; at 33.0 µM,23%
same,growth inhibition,[3]; at 100.0 µM,74% (active)
same,growth inhibition,[4]; at 1.2 µM,-3%
same,growth inhibition,[4]; at 3.7 µM,1%
same,growth inhibition,[4]; at 11.0 µM,0%
same,growth inhibition,[4]; at 33.0 µM,16%
same,growth inhibition,[4]; at 100.0 µM,51%
same,growth inhibition,[5]; at 1.2 µM,18%
same,growth inhibition,[5]; at 3.7 µM,1%
same,growth inhibition,[5]; [17],15%
same,growth inhibition,[5]; at 11.0 µM,8%
same,growth inhibition,[5]; at 33.0 µM,22%
same,growth inhibition,[5]; [18],50%
same,growth inhibition,[5]; at 50.0 µM,29.4%
same,growth inhibition,[5]; at 100.0 µM,48%
same,growth inhibition,[6]; at 1.2 µM,9%
same,growth inhibition,[6]; at 3.7 µM,-3%
same,growth inhibition,[6]; [17],14%
same,growth inhibition,[6]; at 11.0 µM,-3%
same,growth inhibition,[6]; at 33.0 µM,26%
same,growth inhibition,[6]; [18],40%
same,growth inhibition,[6]; at 50.0 µM,28.9%
same,growth inhibition,[6]; at 100.0 µM,35%
same,growth inhibition,[7]; at 1.2 µM,4%
same,growth inhibition,[7]; at 3.7 µM,7%
same,growth inhibition,[7]; at 11.0 µM,2%
same,growth inhibition,[7]; at 33.0 µM,12%
same,growth inhibition,[7]; at 100.0 µM,42%
same,growth inhibition,[8]; [17],29%
same,growth inhibition,[8]; [18],83% (active)
same,growth inhibition,[8]; at 50.0 µM,80.5% (active)
same,growth inhibition,[9]; at 1.2 µM,16%
same,growth inhibition,[9]; at 3.7 µM,4%
same,growth inhibition,[9]; at 11.0 µM,13%
same,growth inhibition,[9]; at 33.0 µM,19%
same,growth inhibition,[9]; at 100.0 µM,51%
same,growth inhibition,[10]; [17],26%
same,growth inhibition,[10]; [18],62%
same,growth inhibition,[10]; at 50.0 µM,28.3%
same,growth inhibition,[11]; at 1.2 µM,-19%
same,growth inhibition,[11]; at 3.7 µM,-16%
same,growth inhibition,[11]; [17],9%
same,growth inhibition,[11]; at 11.0 µM,-16%
same,growth inhibition,[11]; at 33.0 µM,-9%
same,growth inhibition,[11]; [18],82% (active)
same,growth inhibition,[11]; at 50.0 µM,47.5%
same,growth inhibition,[11]; at 100.0 µM,35%
same,growth inhibition,[12]; at 1.2 µM,-7%
same,growth inhibition,[12]; at 3.7 µM,-1%
same,growth inhibition,[12]; at 11.0 µM,1%
same,growth inhibition,[12]; at 33.0 µM,49%
same,growth inhibition,[12]; at 100.0 µM,83% (active)
same,growth inhibition,[13]; at 1.2 µM,-2%
same,growth inhibition,[13]; at 3.7 µM,9%
same,growth inhibition,[13]; at 11.0 µM,-2%
same,growth inhibition,[13]; at 33.0 µM,27%
same,growth inhibition,[13]; at 100.0 µM,61%
same,growth inhibition,[14]; at 1.2 µM,17%
same,growth inhibition,[14]; at 3.7 µM,18%
same,growth inhibition,[14]; at 11.0 µM,20%
same,growth inhibition,[14]; at 33.0 µM,24%
same,growth inhibition,[14]; at 100.0 µM,59%
same,growth inhibition,[15]; [17],6%
same,growth inhibition,[15]; [18],64%
same,growth inhibition,[16]; at 1.2 µM,2%
same,growth inhibition,[16]; at 3.7 µM,-2%
same,growth inhibition,[16]; at 11.0 µM,-8%
same,growth inhibition,[16]; at 33.0 µM,4%
same,growth inhibition,[16]; at 100.0 µM,67%
